# Results taken from PubChem BioAssay (NCATS).
# Active and inactive are the calls of the source.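 How the source made its calls, unless noted: active means compounds whose dose series gives a full or clear partial fitted curve of increased nuclear translocation; inconclusive means weak partial curve or effect only at the top dose; inactive means no dose-dependent translocation response.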
# Molecular target: Glucocorticoid receptor (Homo sapiens) (UniProt P04150)
# Assay: GR-GFP Redistribution (AID 450)
# Settings: U2OS GR-GFP nuclear translocation, laser cytometry, 2 h; series mostly up to 20.6 µM
# Potency means the concentration at half of the fitted maximal effect.
# Chain of Glucocorticoid receptor (Homo sapiens) (P04150 whole entry, looked up): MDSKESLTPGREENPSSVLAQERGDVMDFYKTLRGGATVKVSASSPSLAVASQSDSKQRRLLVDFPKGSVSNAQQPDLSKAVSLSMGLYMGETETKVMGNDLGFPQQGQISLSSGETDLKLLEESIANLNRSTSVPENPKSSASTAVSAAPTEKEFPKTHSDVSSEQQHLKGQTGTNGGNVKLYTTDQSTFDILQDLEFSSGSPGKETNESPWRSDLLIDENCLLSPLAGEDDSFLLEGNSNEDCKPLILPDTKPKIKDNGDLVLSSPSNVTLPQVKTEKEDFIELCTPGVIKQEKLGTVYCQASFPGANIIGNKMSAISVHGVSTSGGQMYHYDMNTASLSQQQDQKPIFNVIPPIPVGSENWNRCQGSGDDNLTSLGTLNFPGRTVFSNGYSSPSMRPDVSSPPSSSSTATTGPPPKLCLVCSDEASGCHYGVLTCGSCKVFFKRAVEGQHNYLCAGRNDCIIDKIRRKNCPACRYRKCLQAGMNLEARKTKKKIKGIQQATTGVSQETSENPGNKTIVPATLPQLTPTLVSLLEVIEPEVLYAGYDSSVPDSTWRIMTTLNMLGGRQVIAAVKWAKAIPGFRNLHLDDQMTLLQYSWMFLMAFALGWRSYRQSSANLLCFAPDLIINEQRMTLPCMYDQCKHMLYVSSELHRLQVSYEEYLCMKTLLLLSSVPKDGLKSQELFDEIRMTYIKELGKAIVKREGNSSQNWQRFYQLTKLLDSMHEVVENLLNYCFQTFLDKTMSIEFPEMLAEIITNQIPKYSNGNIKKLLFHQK
row,Structure (SMILES),Potency
1,NC(=S)c1ccc[n+]([C@@H]2O[C@@H](COP(=O)([O-])OP(=O)(O)OC[C@@H]3O[C@@H](n4cnc5c(N)ncnc54)[C@@H](OP(=O)(O)O)[C@H]3O)[C@@H](O)[C@H]2O)c1,> 46 µM (inactive)
2,CC1(C)Cc2c(sc3nc4n(c(=N)c23)CCCCC4)CO1,> 20.6 µM (inactive)
3,COCCCNc1nc(-c2ccncc2)nc2ccccc12,> 20.6 µM (inactive)
4,COc1ccc(-c2oc3ncn4nc(COc5ccccc5)nc4c3c2-c2ccc(OC)cc2)cc1,> 20.6 µM (inactive)
5,CCOC(=O)C1=C(C)NC(C)=C(C(=O)OC)[C@H]1c1cccc(Cl)c1Cl,> 46 µM (inactive)
6,COc1ccc(N2CCN(C3CC(=O)NC3=O)CC2)cc1 (stereo unspecified),> 20.6 µM (inactive)
7,N#CC1=C(N)N(c2ccccc2)C(c2ccccc2)C1(C#N)C#N (stereo unspecified),> 20.6 µM (inactive)
8,Cn1c(OCc2cccnc2)nc2c1c(=O)n(Cc1ccc(Br)cc1)c(=O)n2C,> 20.6 µM (inactive)
9,COc1cccc(NC(=O)C2CC(=O)n3cnnc3S2)c1 (stereo unspecified),> 20.6 µM (inactive)
10,CNC(=O)Nc1cccc(NC(=O)NC)n1,> 20.6 µM (inactive)
11,Cc1nc(-c2cn[nH]c2)c2cc(C)oc2n1,> 20.6 µM (inactive)
12,CCCCCCCCN[C@@H](C)[C@H](O)c1ccc(SC(C)C)cc1,> 20.6 µM (inactive)
13,Cc1ccc(S(=O)(=O)/C(C#N)=C/c2c(N3CCN(C)CC3)nc3c(C)cccn3c2=O)cc1,> 20.6 µM (inactive)
14,CC1(C)Cc2nc3sc4c(N(CCO)CCO)ncnc4c3cc2CO1,> 20.6 µM (inactive)
15,CCc1cc(=O)oc2c(CN3CCN(C)CC3)c(O)c(Cl)cc12,> 20.6 µM (inactive)
16,CC(C)c1nc2n[nH]c(N)c2c2c1CCC2,> 20.6 µM (inactive)
17,NC(=O)/C(=C\c1ccncc1)c1cccc2ccccc12,> 46 µM (inactive)
18,CC(NC(=O)NCCCn1ccnc1)(C(F)(F)F)C(F)(F)F,> 20.6 µM (inactive)
19,CC1(C)C2CCC1(C)C(NC(=O)CCN1CCCCC1)C2 (stereo unspecified),> 20.6 µM (inactive)
20,C[C@H](CCC(=O)O)[C@H]1CC[C@@H]2[C@H]3CC[C@H]4C[C@@H](O)CC[C@@]4(C)[C@H]3CC[C@]21C,> 20.6 µM (inactive)

row,Structure (SMILES),Potency
1,CCCc1nc(N2CCOCC2)c(C#N)c2c1CCCC2,> 20.6 µM (inactive)
2,O=c1cc(-c2ccco2)nc(-c2cccs2)o1,> 20.6 µM (inactive)
3,Cc1cccc(OCC(=O)N2CCC(N3CCCCCC3)CC2)c1,> 20.6 µM (inactive)
4,Cc1cc(Cn2ccnc2)c(C)cc1Cn1ccnc1,> 20.6 µM (inactive)
5,COc1cccc(-c2nc(NCCN3CCOCC3)c3ccccc3n2)c1O,> 20.6 µM (inactive)
6,Cn1c(N2CCOCC2)nc2c1c(=O)n(Cc1ccc(Cl)cc1)c(=O)n2C,> 20.6 µM (inactive)
7,S=c1[nH]nc(-c2ccccc2)n1Cc1ccccc1,> 20.6 µM (inactive)
8,C=C1c2cc(OC)ccc2NC(=O)N1CC,> 20.6 µM (inactive)
9,C=CCNc1nnc(SC2CC(=O)N(c3ccc(OC)cc3)C2=O)s1 (stereo unspecified),> 20.6 µM (inactive)
10,Cc1ccc(S(=O)(=O)N2CCN(c3nc(C)c4c(c3C#N)CC(C)(C)OC4)CC2)cc1,> 20.6 µM (inactive)
11,O=C(CCN1C(=O)c2ccccc2C1=O)OCN1C(=O)c2ccccc2C1=O,> 20.6 µM (inactive)
12,N#Cc1c(NCCCO)nc(-c2ccccc2)c2c1CCCC2,> 20.6 µM (inactive)
13,Oc1c(C=Nc2cccnc2)sc2ccccc12,> 20.6 µM (inactive)
14,CCCCCSc1nc(N2CCOCC2)c2c(c1C#N)CC(C)(C)OC2,> 20.6 µM (inactive)
15,CCC(=O)Nc1nc2ccccc2n1Cc1ccccc1C,> 20.6 µM (inactive)
16,N#CCSc1nc2sc3c(c2c(=O)n1C1CCCCC1)CCCC3,> 20.6 µM (inactive)
17,COC(=O)CSC1=C(C#N)C(=O)NC2(CCCCC2)S1,> 20.6 µM (inactive)
18,Cc1c(C(=O)O)sc(=S)n1-c1ccccc1,> 20.6 µM (inactive)
19,C=CCOC(=O)C(C#N)c1nc2ccccc2nc1N1CCC(C(=O)OCC)CC1 (stereo unspecified),> 20.6 µM (inactive)
20,Cc1cc(C(C)(C)CC(C)(C)C)ccc1OCCOCC[N+](C)(C)Cc1ccccc1,> 20.6 µM (inactive)

# Molecular target: Glucocorticoid receptor (Homo sapiens) (UniProt P04150)
# Assay: GR-EFC Redistribution (AID 451; calls by dose curve)
# Settings: CHO-K1 GR-EFC translocation, beta-gal luminescence, 2 h
# Method in brief: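 CHO-K1 cells expressing nuclear EA and GR-ED fragments of b-gal; compounds titrated up to 46 uM final, 2 h at 37 C. GR nuclear translocation read as complemented b-gal luminescence after 1 h RT detection.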
row,Structure (SMILES),Potency
1,NC(=S)c1ccc[n+]([C@@H]2O[C@@H](COP(=O)([O-])OP(=O)(O)OC[C@@H]3O[C@@H](n4cnc5c(N)ncnc54)[C@@H](OP(=O)(O)O)[C@H]3O)[C@@H](O)[C@H]2O)c1,> 46 µM (inactive)
2,CCOC(=O)C1=C(C)NC(C)=C(C(=O)OC)[C@H]1c1cccc(Cl)c1Cl,> 46 µM (inactive)
3,CCCCCCCCN[C@@H](C)[C@H](O)c1ccc(SC(C)C)cc1,> 20.6 µM (inactive)
4,NC(=O)/C(=C\c1ccncc1)c1cccc2ccccc12,> 9.22 µM (inactive)
5,C[C@H](CCC(=O)O)[C@H]1CC[C@@H]2[C@H]3CC[C@H]4C[C@@H](O)CC[C@@]4(C)[C@H]3CC[C@]21C,> 20.6 µM (inactive)
6,Cc1cc(C(C)(C)CC(C)(C)C)ccc1OCCOCC[N+](C)(C)Cc1ccccc1,> 20.6 µM (inactive)
